Screening results: PubChem, National Center for Advancing Translational Sciences (NCATS)
FMDV antiviral = blocks foot and mouth disease virus; 410,000 compounds, 1.2% hits; FMDV antiviral cell-based qHTS; AID 1159524; Potency, µM (series often up to 57.9 µM), most hits filed as inhibitors; calls by dose curve; tested in HEK293T cells; also: read-out not given here; nearly all actives have a fitted effect of over 45% in size
Shiga toxin inh = inhibitors of Shiga toxin in Vero cells | Vero cells, Shiga toxin protein synthesis inhibition reporter | inhibition, % at 38.7 µM | 290,000 compounds, 9.2% hits; in the data active = inhibition mostly above about 28%, no sharp cut-off; inactive = mostly below about 43%
Marburg entry inh = Marburg virus entry inhibition; Potency, µM (highest dose often 37.8 µM), actives largely listed as inhibitors; Marburg virus pseudotyped entry inhibition, cell reporter; 300,000 compounds, 1.8% hits; calls by dose curve; tested in HEK293 cells
CHX counter = counter-screen hit for Shiga toxin inhibitors, cycloheximide | AID 2314 | max response, % | cell reporter, cycloheximide protein synthesis inhibition counterscreen | 300,000 compounds, 12% hits; in the data active = max response mostly above about 13%, no sharp cut-off; inactive = mostly below about 14%; also: read at 38.3 µM for the half of the compounds with a filed dose
HCV inh = blocks hepatitis C virus; Huh7.5.1 HCVcc-Cre infection, luciferase reporter, 44 h; Potency, µM (series often up to 41.8 µM), most hits filed as inhibitors; 340,000 compounds, 3.4% hits; AID 651820; active = well fitted inhibition curve with a large enough effect; inconclusive = small, poorly fitted or top-dose-only effect, or another doubt; inactive = no such curve, though single readings can be large or run the other way
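Infectious HCV cell culture screen: compound-treated cells (1,000/well, pre-plated 4 h) are infected with HCVcc-Cre at roughly 0.5 moi and grown 44 h. Infection is quantified by luciferase signal after 15 min substrate incubation at room temperature.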
LASV entry inh = blocks Lassa virus binding to or entry into cells | 300,000 compounds, 1.2% hits | Lassa virus pseudotype entry inhibition, cell reporter | Potency, µM (series often up to 37.9 µM), usual class: inhibitors; calls by dose curve; tested in HEK293 cells; also: nearly all actives have a fitted effect of over 50% in size
Large screens that a line does not name were inactive. Compounds with a hit are over-represented: about 13% of the library has one in this group of screens.

CCCCOc1ccc(C(=O)NCC(=O)NCCOc2ccc(C)cc2)cc1	none (no result: Shiga toxin inh, Marburg entry inh, CHX counter, LASV entry inh)
COc1cccc(-c2nc(CS(=O)(=O)CC(=O)Nc3ccc(C(C)=O)cc3)c(C)o2)c1	HCV inh 11µM (no result: Marburg entry inh, LASV entry inh)
Cc1cc(N2CCC(C(=O)Nc3ccc(F)cc3)CC2)nc(-c2ccccc2)n1	Marburg entry inh inconclusive, HCV inh inconclusive
CCN1CCN(Cc2ccc(NC(=O)Nc3ccccc3Cl)cc2)CC1	Shiga toxin inh 97.0, Marburg entry inh inconclusive, CHX counter 46.7
C#CCSc1nnc(-c2ccc(C)cc2)o1	Shiga toxin inh 73, Marburg entry inh inconclusive, CHX counter 39, LASV entry inh inconclusive
CC(=O)N1CCc2cc(S(=O)(=O)CCC(=O)Nc3cc(C)cc(C)c3)ccc21	none (no result: Marburg entry inh, LASV entry inh)
CN(/N=C/c1ccncc1)c1cnc2ccccc2n1	Shiga toxin inh 75, CHX counter 48, LASV entry inh inconclusive
O=C(NC(=O)c1ccccc1)Nc1ccc(Cl)cn1	Shiga toxin inh 145, CHX counter 52 (no result: Marburg entry inh, LASV entry inh)
CNC(=O)c1ccc(OCc2ccccc2)c(OC)c1	Marburg entry inh inconclusive, CHX counter 19.7
Cc1cccc(OCC(=O)Nc2ccc(C(=O)OCc3cc(=O)n4nc(C5CC5)sc4n3)cc2)c1	LASV entry inh inconclusive (no result: Shiga toxin inh, Marburg entry inh, CHX counter, HCV inh)
N#CC(C#N)=C1C(=O)N(CCN2CCOCC2)c2ccccc21	none
COc1ccc(O)c(/C=N/N2CCOCC2)c1	Shiga toxin inh 99, CHX counter 41
Cn1c(=O)c2c(-c3ccccc3)n(-c3cccc(C#N)c3)cc2n(C)c1=O	none (no result: Shiga toxin inh, CHX counter, HCV inh)
CCc1ccc(S(=O)(=O)/N=C2\C=C(Nc3cccc(C(=O)O)c3)C(=O)c3ccccc32)cc1	FMDV antiviral inconclusive, HCV inh inconclusive, LASV entry inh inconclusive
CCOc1ccccc1NC(=O)CSc1nc(=O)[nH]c2c1CCCC2	LASV entry inh inconclusive (no result: Shiga toxin inh, Marburg entry inh, CHX counter, HCV inh)
Cc1ccc(CCNC(=O)C(C)n2nc(C)c3c(C)n(-c4ccc(C)cc4)nc3c2=O)cc1 (stereo unspecified)	FMDV antiviral 11µM, LASV entry inh inconclusive (no result: Shiga toxin inh, Marburg entry inh, CHX counter, HCV inh)
CCN(Cc1ccccc1)C(=O)c1cc(COc2c(F)cccc2F)on1	CHX counter 13, LASV entry inh inconclusive
COCCCNC(=O)Nc1ccc(F)cc1F	none
CCc1ccc(N2C(=O)CN(Cc3sccc3C)C2=S)cc1	Shiga toxin inh 51, CHX counter 21
Cc1ccc(S(=O)(=O)Nc2nc3c(s2)C(=O)CC(C)(C)C3)cc1	none
CC(=O)N1CCSc2ccc(S(=O)(=O)NCc3ccccc3)cc21	HCV inh inconclusive, LASV entry inh inconclusive
COc1ccc(/C=C/C(=O)Nc2ccccc2C)cc1S(=O)(=O)N1CCOCC1	FMDV antiviral inconclusive, Shiga toxin inh 66.1, CHX counter 62.4, HCV inh inconclusive (no result: LASV entry inh)
Fc1ccc(Nc2nc(N3CCOCC3)c3ccccc3n2)cc1	FMDV antiviral inconclusive, Marburg entry inh 16µM, LASV entry inh inconclusive
Cc1ccc(C)c(NC(=O)C(Sc2nncn2C)c2ccccc2)c1 (stereo unspecified)	none
CCOc1ccc(-c2cc3nc(C4CCN(C(=O)OC(C)(C)C)CC4)c(C(=O)Nc4c(C)cccc4C)cn3n2)cc1	Marburg entry inh 7.08µM (no result: Shiga toxin inh, CHX counter, HCV inh)
CC(C)c1nc2oc3c(NCC4CCCO4)ncnc3c2c2c1CCC2 (stereo unspecified)	FMDV antiviral inconclusive, Marburg entry inh inconclusive, HCV inh 11.2µM, LASV entry inh inconclusive
Cc1ccc(CSc2nc3c(c(N(C)C)n2)CCCC3)cc1	Marburg entry inh inconclusive, HCV inh inconclusive
Clc1ccc(C2=NNC(=NCc3ccc4c(c3)OCO4)SC2)cc1	Marburg entry inh 13µM, LASV entry inh inconclusive
CCN(CC)CCCC(C)NC(=O)c1c(NC(=O)c2ccccc2)sc2c1CCCC2 (stereo unspecified)	HCV inh 10µM (no result: Marburg entry inh, LASV entry inh)
O=C(c1ccc(S(=O)(=O)c2cccc(Cl)c2)c([N+](=O)[O-])c1)N1CCN(c2ccccn2)CC1	FMDV antiviral 16µM, Marburg entry inh 7.1µM, CHX counter 22, HCV inh inconclusive, LASV entry inh inconclusive
Cc1cccc(-n2cc(-c3ccccc3)c3c(N4CCOCC4)ncnc32)c1	FMDV antiviral inconclusive, Marburg entry inh inconclusive, HCV inh 3.2µM, LASV entry inh inconclusive
O=C(CN1CCCC1)Nc1ccc([N+](=O)[O-])cc1Cl	none
CC(C)(C)OC(=O)N1C2C=CC1C1=COCCN1C2=O (stereo unspecified)	none (no result: FMDV antiviral, Marburg entry inh, HCV inh, LASV entry inh)
CN(C(=O)COC(=O)c1sc2ccccc2c1Cl)C1CCCCC1	Shiga toxin inh 55, Marburg entry inh inconclusive
CCCCOc1ccc(CNC(=O)c2cccc(NC(=O)N3CCSc4ncccc43)c2)cc1	FMDV antiviral 22.4µM (no result: Shiga toxin inh, Marburg entry inh, CHX counter, HCV inh)
Oc1ccc(C=Nc2ccc3ncccc3c2)c(O)c1	Shiga toxin inh 106, CHX counter 56 (no result: FMDV antiviral, HCV inh, LASV entry inh)
CCOc1ccc(CCNC(c2cccc(Cl)c2)c2nnc(-c3ccccc3)o2)cc1OCC (stereo unspecified)	Marburg entry inh inconclusive (no result: Shiga toxin inh, CHX counter, HCV inh)
CCOc1ccc(NC(=O)c2ccc3[nH]c(C)c(C)c3c2)cc1	LASV entry inh inconclusive (no result: Shiga toxin inh, Marburg entry inh, CHX counter, HCV inh)
CCC1CN(C(=O)N2CCC(C(=O)NCc3ccccc3OC)CC2)c2cc(C)ccc2O1 (stereo unspecified)	HCV inh inconclusive (no result: Marburg entry inh, LASV entry inh)
Clc1cccc(N/N=C/c2ccncc2)c1	Marburg entry inh inconclusive, CHX counter 31
Cc1ccnc(NC(=O)/C=C/c2cccs2)c1	Shiga toxin inh 97.4, Marburg entry inh inconclusive, CHX counter 49.9, HCV inh inconclusive, LASV entry inh inconclusive
C=CCN(C(=O)CSC1=NC(=O)CN1C(C)=O)c1nc(C)c(-c2ccccc2)s1	CHX counter 30, HCV inh inconclusive
CCOC(=O)Cn1c(=NC(=O)C(C)C)sc2c(C)cc(C)cc21	FMDV antiviral inconclusive
Cc1cc(O)ccc1NC(=S)NC(=O)c1cncc(Br)c1	none (no result: Shiga toxin inh, Marburg entry inh, LASV entry inh)
O=C(Nc1cccc(Cl)c1)c1ccc(OC(=S)N2CCOCC2)cc1	Shiga toxin inh 103.3, CHX counter 38.9, HCV inh 12.6µM
COC(=O)c1ccn(CSc2cc(Cl)ccc2Cl)n1	none (no result: Shiga toxin inh, Marburg entry inh, CHX counter, LASV entry inh)
Cc1cc(Br)ccc1NC(=O)CN(C)C(=O)c1ccccc1OCc1c(C)noc1C	none (no result: Shiga toxin inh, Marburg entry inh, CHX counter, HCV inh, LASV entry inh)
Cc1c(C(=O)c2ccc3ccccc3c2)c2cccc3c2n1[C@H](CN1CCOCC1)CO3	none (no result: Shiga toxin inh, Marburg entry inh, CHX counter, HCV inh, LASV entry inh)
CC1CCN(CCCNS(=O)(=O)c2cc(Br)cc3c2N(C(=O)C2CC2)CC3)CC1	HCV inh inconclusive (no result: LASV entry inh)
O=C(CSc1nc2ccccc2c(=O)n1NC(=O)c1ccccc1)c1ccccc1	Shiga toxin inh 73.7, CHX counter 40.8, LASV entry inh inconclusive
Cc1c(C#N)c2ccccc2n1C	none
Cc1ccc(O)c(C(=O)c2cnn(-c3ccccc3)c2)c1	Shiga toxin inh 108.4, Marburg entry inh inconclusive, CHX counter 26.9, HCV inh inconclusive
CCN(CC)CCNc1ccc(CO)c2sc3ccccc3c(=O)c12	FMDV antiviral inconclusive, Marburg entry inh 11µM, HCV inh inconclusive, LASV entry inh inconclusive
NC(=O)C1CCN(CC(O)COc2ccc(-c3ccccc3)cc2)CC1 (stereo unspecified)	Marburg entry inh inconclusive, HCV inh 10µM
CN(C)S(=O)(=O)Oc1ccc(C(=O)Nc2ccc([N+](=O)[O-])cc2)cc1	none (no result: Marburg entry inh, LASV entry inh)
O=C(COc1ccc(Cl)cc1Cl)NNC(=S)NCc1ccco1	CHX counter 16.6 (no result: Marburg entry inh, LASV entry inh)
O=C(CSc1nnc(NC(=O)c2c(F)cccc2F)s1)NCC1CCCO1 (stereo unspecified)	none (no result: Shiga toxin inh, CHX counter)
Cc1cccn2cc(CNc3ccccc3)nc12	Shiga toxin inh 68, Marburg entry inh inconclusive, CHX counter 51, LASV entry inh inconclusive
Cc1ccc(-n2ncc3c2ncn2c(C)nnc32)cc1C	Shiga toxin inh 63, CHX counter 30 (no result: FMDV antiviral)
C=C1C(=O)OC2C=C(CO)C3OC3C3OC3(C)CC(OC(=O)/C(=C/C)COC(C)=O)C12 (stereo unspecified)	FMDV antiviral 7.9µM, Marburg entry inh 2.5µM, HCV inh inconclusive, LASV entry inh inconclusive (no result: Shiga toxin inh, CHX counter)
Cn1c(=O)[nH]c(=O)c2c1nc(Sc1nc3ccccc3s1)n2Cc1ccccc1	FMDV antiviral inconclusive, Marburg entry inh inconclusive, HCV inh inconclusive
CCCCCC(=O)N/N=C/c1ccc([N+](=O)[O-])o1	Marburg entry inh inconclusive, HCV inh inconclusive, LASV entry inh inconclusive
